Sampled rows, rich in hits. Any-hit rate of the full collection: about 9.3%.
NPC1 prom act – activates the NPC1 promoter; AID 485313; Huh7 NPC1 promoter luciferase reporter, 24 h; hit rate 2.4% among 320,000; Potency, µM (top dose mostly 9.22 µM), without a hit: at the top dose activation, hits mostly activators; also: % of control where 0% means no effect; nearly all actives have a fitted effect of over 60% in size
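Quantitative HTS used a cell-based reporter: Huh7 cells stably bearing the NPC1 promoter upstream of luciferase were treated with compounds for 24 h, and promoter activation was read as luminescence.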
FLuc modulator – counter-screen for miR-21 project: firefly luciferase inhibitors or activators; purified FLuc, Km substrates, luminescence inhibition; Potency, µM (series often up to 57.5 µM), without a hit: at the top dose activity change, negative = inhibition, most hits filed as inhibitors; P08659; hit rate 6.9% among 360,000;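 also: plate controls were vehicle for no effect and reference inhibitor for full effect; nearly all actives have a fitted effect of over 55% in size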
Target sequence (P08659 whole entry, looked up): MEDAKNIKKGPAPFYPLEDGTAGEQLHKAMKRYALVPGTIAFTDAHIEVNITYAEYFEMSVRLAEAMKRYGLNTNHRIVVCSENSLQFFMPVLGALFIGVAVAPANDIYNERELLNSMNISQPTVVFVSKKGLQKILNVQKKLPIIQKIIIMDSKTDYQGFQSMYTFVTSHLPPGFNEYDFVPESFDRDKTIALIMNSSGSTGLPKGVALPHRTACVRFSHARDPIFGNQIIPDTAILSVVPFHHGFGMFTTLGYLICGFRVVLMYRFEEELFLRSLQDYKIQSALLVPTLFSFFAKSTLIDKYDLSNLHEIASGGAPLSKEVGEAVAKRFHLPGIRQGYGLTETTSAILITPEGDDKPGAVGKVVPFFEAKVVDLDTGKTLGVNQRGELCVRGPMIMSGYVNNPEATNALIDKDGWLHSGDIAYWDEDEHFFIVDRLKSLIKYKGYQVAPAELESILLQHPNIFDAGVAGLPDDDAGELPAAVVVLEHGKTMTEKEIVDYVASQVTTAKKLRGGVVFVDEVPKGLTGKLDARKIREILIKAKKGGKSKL
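Biochemical qHTS of compounds, final roughly 60 µM downward over six points, against 10 nM purified firefly luciferase using Km concentrations of substrates (10 uM D-luciferin, 10 uM ATP) in Tris acetate pH 7.5 buffer; luminescence output.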
ELG1 repair inh – ELG1-dependent DNA repair inhibition. Potency, µM (highest dose often 46.1 µM), inactives show at the top dose activity change, negative = inhibition, most hits filed as inhibitors. hit rate 2.3% among 330,000. HEK293T ELG1-luciferase reporter, luminescence, 16 h; DNA damage induced by 5-fluorouridine; also: % is scaled to controls: 0 for no effect and ±100 for the full control effect; nearly all actives have a fitted effect of over 55% in size
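In this reporter screen, reduction of luminescence relative to DMSO vehicle indicated activity. Compounds and 5-fluorouridine were added together to 2,000 cells per well, incubated for 16 hr at 37 °C, then developed with ONE-Glo.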
Rab9 promoter act – activators of Rab9 promoter | Huh7 Rab9 promoter-luciferase reporter, luminescence, 24 h | Potency, µM (doses to about 9.22 µM), without a hit: at the highest dose activation, negative = inhibition, most hits filed as activators | hit rate 2.8% among 320,000; also: % of control where 0% means no effect; nearly all actives have a fitted effect of over 60% in size
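Quantitative HTS format; Huh7 Rab9-luciferase reporter cells (1500/well) receive compound 2 h post-plating, incubate 24 h at 37 °C, then get luciferase reagent for 10 min before luminescence reading.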
SMN2 splice up – SMN2 splice variant enhancement | HEK293 SMN2-luciferase splicing reporter, luminescence, 30-36 h | Potency, µM (titrated, usually from 46.1 µM), for inactives: at the top dose activity change, positive = activation, actives largely listed as activators | hit rate 2.8% among 210,000 | AID 1458; also: % of control where 0% means no effect; nearly all actives have a fitted effect of over 55% in size
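HEK293 cells carry an SMN2 […]–luciferase reporter in which exon 7 inclusion puts luciferase in frame. Cells were plated 10-12 h before compound addition, then incubated 30-36 h at 37C. ONE-Glo luminescence was read; sodium butyrate at 4.5 mM final served as control.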
ELG1 genotox – inducers of genotoxicity in HEK293T ELG1-luciferase cells | HEK293T ELG1-luciferase reporter, luminescence, 16 h | Potency, µM (titrated, usually from 46 µM), inactives show at the top dose activity change, positive = activation, actives largely listed as activators | hit rate 1.3% among 330,000 | AID 504466; also: % of control where 0% means no effect; nearly all actives have a fitted effect of over 60% in size
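HEK293T cells expressing luciferase-tagged ELG1 were treated with compound or DMSO for 16 hr at 37°C. Luciferase activity was then read after 30 min with ONE-Glo at room temperature; rising signal flags genetic stress.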
* hit, by the source's call; ? = inconclusive; . = no result given; [ ] = remark or other dose. Calls follow the shape of the dose curve; as a rule, active = well fitted curve in the direction sought with a large enough effect; inconclusive = small, poorly fitted or top-dose-only effect, or another doubt; inactive = no such curve, though single readings can be large; an effect the other way counts as inactive or inconclusive. Potency is read from the fitted curve at half-maximal effect.

SMILES	NPC1 prom act	FLuc modulator	ELG1 repair inh	Rab9 promoter act	SMN2 splice up	ELG1 genotox
CS(=O)(=O)N1CCC(C(=O)NNC(=O)Nc2ccc(F)c(Cl)c2)CC1	2%	-2%	11%	-1%	.	2%
O=C(CCc1nnc(-c2ccc(-c3ccccc3)cc2)o1)NCCc1ccccn1	19%	19µM*	?	14%	.	?
Cc1ccccc1NC(=O)COC(=O)/C=C/c1cn(-c2ccccc2)nc1-c1cccnc1	-6%	-4%	?	-7%	11%	0%
O=C(O)Cn1c(=O)cnc2ccccc21	-6%	0%	9%	-5%	-7%	0%
O=C(NCc1ccc(Cl)cc1)c1ccc(CSc2nc3ccncc3[nH]2)cc1	1%	-11%	?	-1%	.	-9%
CCCS(=O)(=O)c1cnc(C2COc3ccccc3O2)nc1N (stereo unspecified)	-23%	0.12µM*	?	-32%	.	?
COc1ccc(/C=C2\N=C(c3ccccc3)N(c3ccc(C(=O)O)cc3)C2=O)cc1OC	13%	5.4µM*	?	12%	.	14%
COc1ccccc1OCC(=O)N/N=C1\CCCCc2ccccc21	1%	-17%	?	-2%	.	-7%
Cc1ccc(C(=O)O)cc1-c1ccc(C=C2C(=O)c3ccccc3C2=O)o1	0%	17µM*	-5%	-4%	16%	0%
COc1ccc(OCc2nc3ccc(S(=O)(=O)Nc4ccccc4Cl)cc3[nH]2)cc1	-1%	-1%	-21%	0%	-36%	-2%
O=C(c1ccc(-c2ccccc2Cl)o1)N1CCN(S(=O)(=O)c2cccs2)CC1	?	11µM*	?	?	.	0%
CCOc1ccc(C(=O)N2CCc3ccccc32)cc1	3.5µM*	15µM*	?	0.89µM*	.	?
O=C(COC(=O)c1cnccn1)c1ccc(Br)cc1	2%	15µM*	6%	0%	-12%	14%
COc1cc(/C=N/NC(=S)Nc2cccc(C(=O)O)c2)cc(OC)c1OC	1%	24µM*	14%	-1%	?	2%
O=C(/C=C/c1nc2ccccc2s1)N1CCCCCC1	3.2µM*	15µM*	?	2µM*	.	?
Cc1noc2ncnc(N3CCCC(C(=O)Nc4cc(F)ccc4F)C3)c12 (stereo unspecified)	.	-1%	.	.	.	.
COC(=O)c1sc(NC(=S)NC(=O)c2cccc(Br)c2)nc1C	-4%	13µM*	?	3%	.	14%
N#C/C(=N\O)c1nc2ccccc2s1	-4%	?	-8%	4%	.	-2%
CCOC(=O)c1c(C)oc2nc(C)nc(NCc3cccc(OC)c3)c12	.	3%	.	.	.	.
CC(=O)Nc1ccc(C(=O)NNC(=O)c2ccc(Cl)cc2)cc1	-1%	-3%	25%	-4%	.	-2%
CC1=C(C(=O)Nc2ccc(F)cc2F)C2(CCCCCC2)OC1=O	.	-4%	.	.	.	.
CC1=CC(=O)C(C(C)C)=C/C1=C(\c1cc(C(C)C)c(OP(=O)(O)O)cc1C)c1ccccc1C(=O)O	-3%	2%	18µM*	-7%	.	-21%
COc1cc(C=O)ccc1OCc1cccc(Br)c1	-3%	7.6µM*	?	-6%	14µM*	?
COc1ccc(-c2nn(-c3ccccc3)cc2/C=N/n2cnnc2)cc1OC	-3%	19µM*	?	-6%	?	7%
COc1cc(-c2nc(-c3ccc4c(c3)-c3ccccc3S4(=O)=O)c(-c3ccccc3)[nH]2)cc(OC)c1OC	0%	4.8µM*	2.6µM*	5%	29%	-9%
SMILES	NPC1 prom act	FLuc modulator	ELG1 repair inh	Rab9 promoter act	SMN2 splice up	ELG1 genotox
Cc1ccc(Nc2ccc(-n3ccnc3)nn2)cc1C	-3%	17µM*	?	-5%	-2%	3%
CC(C)(C)c1ccc(-c2nnc(N)o2)cc1	2.8µM*	6µM*	?	2.8µM*	.	?
Cc1cccc(N2CCN(S(=O)(=O)c3ccc(-c4ccc(=O)[nH]n4)o3)CC2)c1C	-7%	0%	9%	-6%	.	-1%[9.26 µM]
CC(C)CCNC(=O)c1ccc(NC(=O)N2CCCCc3ccccc32)cc1	.	1%	.	.	-9%	.
O=C(O)c1ccccc1NN=C1CCCCC1	?	11µM*	?	?	.	?
CCc1ccc(-n2nc3cc(C)c(NC(=O)c4cc(OC)cc(OC)c4)cc3n2)cc1	.	1.3µM*	.	.	2%	.
O=C(c1cc(C(F)(F)F)cc(C(F)(F)F)c1)N1CCC2(CCN(Cc3ccncc3)CC2)CC1	.	.	.	.	-43%	.
CNc1ccc(/C=C(\C#N)C(=O)Nc2ccccn2)cc1[N+](=O)[O-]	2%	0%	16%	0%	.	0%
Cn1c(SCCOc2ccccc2Cl)nnc1-c1cccs1	-1%	?	?	3%	-5%	6%
Cc1cc(Br)ccc1NC(=O)c1sc2ncn(Cc3ccccc3Cl)c(=O)c2c1C	.	-2%	.	.	.	.
Cc1[nH]c2ccccc2c1/C=C(\C#N)C(=O)NC1CC1	?	17µM*	?	?	.	?
CCc1ccc(NC(=O)CSc2nc3n[nH]c(C)c3c(=N)n2-c2cccc(OC)c2)cc1	-7%	-1%	10µM*	-6%	1%	3%
O=C(Nc1ccc(-c2cn3ccsc3n2)cc1)C1CC1	2.2µM*	2.7µM*	?	1.6µM*	?	?
CC(C)c1ccc(NC(=O)CCNS(=O)(=O)c2ccc3[nH]c(=O)oc3c2)cc1	0%	?	14%	-1%	.	0%
COCCn1c(SCC(=O)NCc2ccc(OC)c(OC)c2)nc2ccccc21	-1%	-1%	-1%	1%	.	-10%
Cc1ccc(NC(=O)c2c(C)nc(Nc3nc4ccccc4o3)nc2C)cc1	-1%	1%	11%	-1%	-8%	2%
COC(=O)CSc1nc2c(cnn2-c2ccc(Cl)cc2)c(=O)[nH]1	-5%	0%	16%	-1%	.	1%
Cc1ccc(NC(=O)c2cc3ccccc3oc2=N)cc1	0.45µM*	0.19µM*	?	0.71µM*	.	?

Bioassay records: PubChem BioAssay, National Center for Advancing Translational Sciences (NCATS)
